The source of these data is the supplement of paper PMC9492666.

Conditions in all cases: 72 h
Assay [1] concerns HCC1937. In words: relative cell viability, compound + RSL3, vs DMSO (fraction of DMSO control); higher = less growth inhibition.
The subject of assay [2] is MDA-MB-231. The assay is described as above.
The subject of assay [3] is HCC1937. In words: relative cell viability, compound + erastin, vs DMSO (fraction of DMSO control); higher = less growth inhibition.
For assay [4], the system named is MDA-MB-231. The description is as above.
In assay [5] the test system is HCC1937. In words: relative cell viability, compound alone, vs DMSO (fraction of DMSO control); higher = less growth inhibition.
Assay [6] relates to MDA-MB-231. The description is as above.

Each structure is given as a SMILES string. Where a name gives a salt, the structure may show the parent alone.
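Wherever relative cell viability, compound + RSL3, vs DMSO is given: breast cancer cell viability read out with the CCK-8 kit after co-treatment of each compound with the ferroptosis inducer RSL3.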
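Wherever relative cell viability, compound + erastin, vs DMSO is given: viability read by CCK-8 kit in 96-well plates, part of a combination screen pairing lipid-metabolism-targeting compounds with erastin.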
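Wherever relative cell viability, compound alone, vs DMSO is given: viability read out with the CCK-8 kit in 96-well plates, screening a set of 303 compounds acting on lipid metabolism targets.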

As for `CCc1c(C(=O)C(N)=O)c2c(OCC(=O)O)cccc2n1Cc1ccccc1` [Varespladib] + COC(=O)c1ccc([C@H]2c3[nH]c4ccccc4c3C[C@H](C(=O)OC)N2C(=O)CCl)cc1 [RSL3], the relative cell viability came to 0.449 in assay [1] and 0.574 in assay [2].

For the compound `Cc1cc(SCc2sc(-c3ccc(C(F)(F)F)c(F)c3)nc2C)ccc1OCC(=O)O` + COC(=O)c1ccc([C@H]2c3[nH]c4ccccc4c3C[C@H](C(=O)OC)N2C(=O)CCl)cc1 [RSL3], the values for the relative cell viability in assay [1] and in assay [2] were 0.59 and 0.668, respectively.

On to `CCC1C(O)C2C3CCC(C(C)CCO)C3(C)CCC2C2(C)CCC(O)CC12` (stereo not drawn) + CCOc1ccccc1-n1c(C(C)N2CCN(C(=O)COc3ccc(Cl)cc3)CC2)nc2ccccc2c1=O [erastin], for which the relative cell viability is 0.656 in assay [3] and 0.58 in assay [4].

As to `C/C=C/c1cc(OC)c(OC)cc1OC` [alpha-Asarone] + COC(=O)c1ccc([C@H]2c3[nH]c4ccccc4c3C[C@H](C(=O)OC)N2C(=O)CCl)cc1 [RSL3], the results for the relative cell viability in assay [1] and in assay [2] were 0.452 and 0.541, respectively.

With `CC(C)=CCC[C@](C)(O)[C@H]1CC[C@]2(C)[C@@H]1[C@H](O)C[C@@H]1[C@@]3(C)CC[C@H](O)C(C)(C)[C@@H]3[C@@H](O[C@@H]3O[C@H](CO)[C@@H](O)[C@H](O)[C@H]3O)C[C@]12C` [Ginsenoside Rh1], the relative cell viability in assay [5] was 1.09; in assay [6], 1.03.

On to `CC(C)=CCC[C@](C)(O)[C@H]1CC[C@]2(C)[C@@H]1[C@H](O)C[C@@H]1[C@@]3(C)CC[C@H](O)C(C)(C)[C@@H]3[C@@H](O[C@@H]3O[C@H](CO)[C@@H](O)[C@H](O)[C@H]3O)C[C@]12C` [Ginsenoside Rh1] + COC(=O)c1ccc([C@H]2c3[nH]c4ccccc4c3C[C@H](C(=O)OC)N2C(=O)CCl)cc1 [RSL3], for which the figures for the relative cell viability in assay [1] and in assay [2] were 0.654 and 0.679, respectively.

Turning to `O=C(NCCN1CCC2(CC1)C(=O)NCN2c1ccccc1)c1ccc2ccccc2c1` + COC(=O)c1ccc([C@H]2c3[nH]c4ccccc4c3C[C@H](C(=O)OC)N2C(=O)CCl)cc1 [RSL3], the relative cell viability in assay [1] was 0.229; in assay [2], 0.51.

Regarding `CCc1c(C(=O)C(N)=O)c2c(OCC(=O)O)cccc2n1Cc1ccccc1` [Varespladib], the values for the relative cell viability in assay [5] and in assay [6] were 0.797 and 0.842, respectively.

`COc1ccc(Nc2ccn(-c3ccccc3)n2)cc1` + CCOc1ccccc1-n1c(C(C)N2CCN(C(=O)COc3ccc(Cl)cc3)CC2)nc2ccccc2c1=O [erastin]: the relative cell viability in assay [3] amounted to 0.686; in assay [4], 0.902.

For the compound `NNC(=O)c1nn(Cc2ccc(Cl)cc2Cl)c2ccccc12` [Adjudin] + COC(=O)c1ccc([C@H]2c3[nH]c4ccccc4c3C[C@H](C(=O)OC)N2C(=O)CCl)cc1 [RSL3], the values for the relative cell viability in assay [1] and in assay [2] were 0.557 and 0.45, respectively.

Turning to `C[C@]12CC[C@@H](O)C[C@@H]1CC[C@@H]1[C@@H]2CC[C@]2(C)C(=O)CC[C@@H]12` [Androsterone], the relative cell viability in assay [5] was 1.33; in assay [6] it was 1.08.

Consider `Cc1cc(SCc2sc(-c3ccc(C(F)(F)F)c(F)c3)nc2C)ccc1OCC(=O)O`, for which the relative cell viability worked out at 1.21 in assay [5] and 0.892 in assay [6].

For `O=C1C=CC[C@@H]2[C@H]3CCCN4CCC[C@@H](CN12)[C@@H]34` [Sophocarpine], the relative cell viability in assay [5] came out at 0.762; in assay [6], 0.906.

Turning to `O=C(Oc1ccc([N+](=O)[O-])cc1)N1CCN(Cc2cccc(Oc3ccccc3)c2)CC1`, the relative cell viability in assay [5] is 0.79; in assay [6] it was 0.782.

For `O=C(Oc1ccc([N+](=O)[O-])cc1)N1CCC(C(O)(c2ccc3c(c2)OCO3)c2ccc3c(c2)OCO3)CC1` + COC(=O)c1ccc([C@H]2c3[nH]c4ccccc4c3C[C@H](C(=O)OC)N2C(=O)CCl)cc1 [RSL3], the figures for the relative cell viability in assay [1] and in assay [2] were 0.483 and 0.618, respectively.

As for `O=C(CBr)c1ccc(O)cc1` [PTP Inhibitor I], the relative cell viability in assay [5] worked out at 1.17; in assay [6], 0.937.

Take `Cc1cc([N+](=O)[O-])ccc1NS(=O)(=O)c1cc(Cl)ccc1Cl` + CCOc1ccccc1-n1c(C(C)N2CCN(C(=O)COc3ccc(Cl)cc3)CC2)nc2ccccc2c1=O [erastin]: the results for the relative cell viability in assay [3] and in assay [4] were 0.585 and 0.616, respectively.

Turning to `Cc1ccc(CN(CC(O)COc2cccc3[nH]ccc23)C(C)(C)C)cc1` (stereo not drawn) + CCOc1ccccc1-n1c(C(C)N2CCN(C(=O)COc3ccc(Cl)cc3)CC2)nc2ccccc2c1=O [erastin], the relative cell viability in assay [3] came out at 0.731; in assay [4] it was 0.846.

Turning to `C[C@@H](Nc1nc(N[C@H](C)C(F)(F)F)nc(-c2cccc(Cl)n2)n1)C(F)(F)F` [Vorasidenib] + CCOc1ccccc1-n1c(C(C)N2CCN(C(=O)COc3ccc(Cl)cc3)CC2)nc2ccccc2c1=O [erastin], the relative cell viability stood at 0.607 in assay [3] and 0.68 in assay [4].

As to `Cc1c(C(=O)Nc2ccc(CO)cc2)nnn1Cc1ccc(Cl)c(Cl)c1` + CCOc1ccccc1-n1c(C(C)N2CCN(C(=O)COc3ccc(Cl)cc3)CC2)nc2ccccc2c1=O [erastin], the relative cell viability in assay [3] turned out to be 0.684; in assay [4] it was 0.733.

For `CC(C)=CCC(O)C1=CC(=O)c2c(O)ccc(O)c2C1=O` (single isomer, unassigned; (+)) [(+)-Shikonin] + CCOc1ccccc1-n1c(C(C)N2CCN(C(=O)COc3ccc(Cl)cc3)CC2)nc2ccccc2c1=O [erastin], the figures for the relative cell viability in assay [3] and in assay [4] were 0.159 and 0.494, respectively.

With `O=C(NCCN1CCC2(CC1)C(=O)NCN2c1ccccc1)c1ccc2ccccc2c1` + CCOc1ccccc1-n1c(C(C)N2CCN(C(=O)COc3ccc(Cl)cc3)CC2)nc2ccccc2c1=O [erastin], the relative cell viability in assay [3] was found to be 0.392; in assay [4], 0.589.

In the case of `N=C(N)NC(=N)NCCc1ccccc1` [Phenformin hydrochloride] + CCOc1ccccc1-n1c(C(C)N2CCN(C(=O)COc3ccc(Cl)cc3)CC2)nc2ccccc2c1=O [erastin], the relative cell viability in assay [3] stood at 0.756; in assay [4], 0.999.

Regarding `CCCCCCCCCc1ccc(B(O)O)cc1` [4-Nonylphenylboronic acid] + CCOc1ccccc1-n1c(C(C)N2CCN(C(=O)COc3ccc(Cl)cc3)CC2)nc2ccccc2c1=O [erastin], the relative cell viability came out at 0.9 in assay [3] and 0.358 in assay [4].

As for `Cc1cc(C)c(S(=O)(=O)Nc2cccc(C(F)(F)F)c2)c(C)c1` + CCOc1ccccc1-n1c(C(C)N2CCN(C(=O)COc3ccc(Cl)cc3)CC2)nc2ccccc2c1=O [erastin], the relative cell viability in assay [3] turned out to be 0.922; in assay [4], 0.98.

For the compound `CN(C)C(=O)Nc1cccc(-c2ccc(N(C)C)cc2)c1` [Atglistatin] + CCOc1ccccc1-n1c(C(C)N2CCN(C(=O)COc3ccc(Cl)cc3)CC2)nc2ccccc2c1=O [erastin], the results for the relative cell viability in assay [3] and in assay [4] were 0.438 and 1.06, respectively.

`O=C(CC(C(=O)O)c1c[nH]c2ccccc12)c1ccc(F)cc1F` (stereo not drawn) [Mitochonic acid 5] + CCOc1ccccc1-n1c(C(C)N2CCN(C(=O)COc3ccc(Cl)cc3)CC2)nc2ccccc2c1=O [erastin]: the relative cell viability in assay [3] came to 0.931; in assay [4], 1.

Take `O=C(CCCCCCCC(=O)NCCO)NCCO` [Adelmidrol] + CCOc1ccccc1-n1c(C(C)N2CCN(C(=O)COc3ccc(Cl)cc3)CC2)nc2ccccc2c1=O [erastin]: the relative cell viability in assay [3] is 0.701; in assay [4] it was 0.73.

For `CC1(N)CCN(c2cnc(-c3cccc(Cl)c3Cl)c(N)n2)CC1` [SHP099 hydrochloride] + CCOc1ccccc1-n1c(C(C)N2CCN(C(=O)COc3ccc(Cl)cc3)CC2)nc2ccccc2c1=O [erastin], the relative cell viability in assay [3] worked out at 0.729; in assay [4], 0.647.

Consider `O=C(Nc1ccccc1)N1CCN(c2nc(-c3ccccc3)ns2)CC1` + CCOc1ccccc1-n1c(C(C)N2CCN(C(=O)COc3ccc(Cl)cc3)CC2)nc2ccccc2c1=O [erastin], for which the relative cell viability came to 0.559 in assay [3] and 0.353 in assay [4].

As to `CC(=O)N1CCN(c2ccc(OCC3COC(Cn4ccnc4)(c4ccc(Cl)cc4Cl)O3)cc2)CC1` (stereo not drawn) [Ketoconazole] + CCOc1ccccc1-n1c(C(C)N2CCN(C(=O)COc3ccc(Cl)cc3)CC2)nc2ccccc2c1=O [erastin], the figures for the relative cell viability in assay [3] and in assay [4] were 0.884 and 0.602, respectively.

Consider `CC(C)(Oc1ccc(Cl)cc1)C(=O)O` [Clofibric acid] + CCOc1ccccc1-n1c(C(C)N2CCN(C(=O)COc3ccc(Cl)cc3)CC2)nc2ccccc2c1=O [erastin], for which the relative cell viability in assay [3] was found to be 0.923; in assay [4] it was 0.592.

Regarding `O=C(OC(C(F)(F)F)C(F)(F)F)N1CCN(Cc2ccc(C(F)(F)F)cc2N2CCCC2)CC1` + CCOc1ccccc1-n1c(C(C)N2CCN(C(=O)COc3ccc(Cl)cc3)CC2)nc2ccccc2c1=O [erastin], the relative cell viability in assay [3] came out at 0.583; in assay [4], 0.74.

With `CCCCCCCCCCCCC/C=C/[C@@H](O)[C@@H](N)CO` + CCOc1ccccc1-n1c(C(C)N2CCN(C(=O)COc3ccc(Cl)cc3)CC2)nc2ccccc2c1=O [erastin], the results for the relative cell viability in assay [3] and in assay [4] were 0.248 and 0.363, respectively.

Regarding `CC(C)=CCC[C@](C)(O)[C@H]1CC[C@]2(C)[C@@H]1[C@H](O)C[C@@H]1[C@@]3(C)CC[C@H](O)C(C)(C)[C@@H]3[C@@H](O[C@@H]3O[C@H](CO)[C@@H](O)[C@H](O)[C@H]3O)C[C@]12C` [Ginsenoside Rh1] + CCOc1ccccc1-n1c(C(C)N2CCN(C(=O)COc3ccc(Cl)cc3)CC2)nc2ccccc2c1=O [erastin], the relative cell viability in assay [3] stood at 0.679; in assay [4], 0.663.

With `CCC1=N[C@H]2C[C@@]3(C(=O)N(OC)c4ccccc43)[C@H]3CC1[C@@H]2CO3` [Humantenmine] + CCOc1ccccc1-n1c(C(C)N2CCN(C(=O)COc3ccc(Cl)cc3)CC2)nc2ccccc2c1=O [erastin], the results for the relative cell viability in assay [3] and in assay [4] were 0.573 and 0.63, respectively.

As to `CN1c2ccccc2C(=O)Nc2cnc(Nc3ccc(N4CCC(O)CC4)cc3)nc21` + CCOc1ccccc1-n1c(C(C)N2CCN(C(=O)COc3ccc(Cl)cc3)CC2)nc2ccccc2c1=O [erastin], the relative cell viability was 0.205 in assay [3] and 0.644 in assay [4].

With `O=C(O)c1cccnc1Nc1cccc(C(F)(F)F)c1` [Niflumic acid] + CCOc1ccccc1-n1c(C(C)N2CCN(C(=O)COc3ccc(Cl)cc3)CC2)nc2ccccc2c1=O [erastin], the values for the relative cell viability in assay [3] and in assay [4] were 0.771 and 0.599, respectively.

Regarding `CC(C)CCC[C@@H](C)[C@H]1CC[C@H]2[C@@H]3CCC4=CC(=NO)CC[C@]4(C)[C@H]3CC[C@]12C` [Olesoxime] + CCOc1ccccc1-n1c(C(C)N2CCN(C(=O)COc3ccc(Cl)cc3)CC2)nc2ccccc2c1=O [erastin], the relative cell viability in assay [3] turned out to be 0.673; in assay [4], 0.663.
